# Bioassay records from PubChem.
# A selection: hits, their analogues and other compounds. The true share with any hit is near 6.7%.
# T cruzi growth-1: T. cruzi intracellular proliferation inhibitors, primary screen, cell-based, beta-gal Tulahuen parasites, NIH3T3 host, luminescence; T. cruzi beta-gal in NIH3T3, GalScreen luminescence, 90 h; 5.9% of 77,000 active; inhibition, % at 8.34 µM;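 active = mean inhibition above about 93%, with at least 55% of replicates each passing it, limit read from the data, passing the limit was not always enough; inconclusive = only one of those two conditions holds; inactive = neither condition holds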
# Pf Dd2 inh: P. falciparum Dd2 growth inhibitors, primary screen, SYBR Green fluorescence, single dose replicates; activity change, % at 10 µM; AID 1159554, 2015; 72 h; stronger effect = lower value; 2.3% of 94,000 active; in the data active = activity change below about -80%; inconclusive = no clear call, values can overlap the other calls
# C diff growth: C. difficile growth inhibitors, primary screen, HTS | Clostridium difficile clinical isolate growth, OD600, 24 h; stronger effect = lower value | growth activity, negative = inhibition, % at 16 µg/mL (by protocol) | 0.25% of 86,000 active | AID 1259249, 2017;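 active = mean growth activity at or below -80% and every replicate also at or below -80%; inconclusive = mean at or below -80% but some replicate above -80%; inactive = mean growth activity above -80%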;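 note: 0% = DMSO wells and -100% = levofloxacin 16 µg/mL wells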
# T cruzi growth-2: T. cruzi intracellular proliferation inhibitors, confirmation, cell-based, NIH3T3 host, beta-gal parasite, luminescence, cherry-pick | shares compounds with T cruzi growth-1 | T. cruzi beta-gal in NIH3T3, GalScreen luminescence, 90 h | inhibition, % at 8.35 µM | 72% of 5,600 active | AID 651739, 2012;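 active = mean replicate inhibition above about 95% and at least 55% of replicates individually reaching it, limit read from the data; inconclusive = only one of the two criteria is met; inactive = neither criterion is met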
# T cruzi growth-3: inhibitors of intracellular T. cruzi replication, confirmation, NIH3T3 host cells, beta-gal parasites, cherry-pick, set 2 | shares compounds with T cruzi growth-1 | T. cruzi beta-gal in NIH3T3, GalScreen luminescence, 90 h | 21% of 5,600 active | inhibition, % at 2.09 µM;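 active = mean inhibition above about 95%, with at least 55% of replicates also reaching it, limit read from the data; inconclusive = meets just one of the two conditions; inactive = meets neither condition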;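 note: plate controls were neutral control median for no effect and positive control median for full effect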
# 3T3 cytotox: cytotoxicity in mouse NIH/3T3 fibroblasts, confirmation, cytotoxicity control for T. cruzi proliferation inhibitor project, cell-based, cherry-pick, single point; shares compounds with T cruzi growth-1; NIH/3T3 viability, CellTiter-Glo ATP luminescence, 90 h; cytotoxicity (signal decrease), % at 8.35 µM; 14% of 5,600 active; AID 651742, 2012;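 active = mean signal decrease across replicates above about 35% based on untreated-well scatter, with enough replicates individually passing, limit read from the data; inconclusive = no rule stated though some were filed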;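 note: 0% = median of neutral control wells and 100% = median of positive control wells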
# 3T3 cytotox 2: NIH/3T3 fibroblast cytotoxicity, confirmation, cytotoxicity control, cell-based, cherry-pick, single point, set 2; shares compounds with T cruzi growth-1; NIH/3T3 viability, CellTiter-Glo ATP luminescence, 90 h; inhibition, % at 24.9 µM; 56% of 5,600 active; AID 651744, 2012;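 active = mean loss of cell viability signal at or above a set limit, and enough replicates individually reaching it; inconclusive = meets only the mean limit or only the replicate share; inactive = meets neither condition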;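 note: 0% = median of neutral control wells and 100% = median of positive control wells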
# * marks the source's active call; other numbers are inactive results; ? = inconclusive; nt = no result given.
SMILES,T cruzi growth-1,Pf Dd2 inh,C diff growth,T cruzi growth-2,T cruzi growth-3,3T3 cytotox,3T3 cytotox 2
O=C(NCCN1CCCCC1)[C@H]1[C@H](CO)[C@H]2Cn3c(cccc3=O)[C@@H]1N2C(=O)C1CCCCC1,36,1,0,nt,nt,nt,nt
O=C(CN1CCOCC1)N1CC[C@@H]2[C@H]1c1cc(-c3ccccc3)ccc1N[C@@H]2CO,?,7,-11,98*,14,-17,5
C[C@H](O)C#Cc1cnc2c(c1)C(=O)N([C@@H](C)CO)C[C@@H](C)[C@H](CN(C)C(=O)Cc1ccccn1)O2,4,52,-7,nt,nt,nt,nt
CN(C)C(=O)c1ccc(-c2ccc3c(c2)[C@H]2[C@H](CCN2C(=O)C2CCOCC2)[C@@H](CO)N3C)cc1,101*,4,1,98*,70,-7,-3
C[C@H](CO)N1C[C@H](C)[C@H](CN(C)C(=O)Nc2cccc3ccccc23)OCCCC[C@H](C)Oc2ccc(NC(=O)Nc3ccccc3)cc2C1=O,-18,-26,1,nt,nt,nt,nt
Cc1ccc(S(=O)(=O)N(C)C[C@H]2Oc3cc(C4=CCCC4)ccc3S(=O)(=O)N([C@@H](C)CO)C[C@H]2C)cc1,nt,-23,3,nt,nt,nt,nt
C[C@H](CO)N1C[C@H](C)[C@H](CN(C)Cc2ccc(C(F)(F)F)cc2)Oc2c(NC(=O)c3ccc(-c4nccs4)cc3)cccc2C1=O,?,-70,nt,108*,87,12,-10
O=C(Nc1cc(F)ccc1F)N1CCCCN2[C@H](CO)[C@H](c3ccc(-c4cccnc4)cc3)[C@H]2C1,104*,-45,1,101*,59,-25,?
CO[C@@H]1CN(C)C(=O)c2ccc(NC(=O)c3ccc4c(c3)OCO4)cc2OC[C@@H](C)N(CC2CC2)C[C@@H]1C,nt,-35,nt,nt,nt,nt,nt
COc1ccccc1C#Cc1ccc2c(c1)[C@@H]1[C@@H](CCN1C(=O)c1ccccc1)[C@H](CO)N2,nt,-53,15,nt,nt,nt,nt
Cc1ccc(S(=O)(=O)N(C)C[C@@H]2OCCCC[C@@H](C)Oc3ccc(NS(=O)(=O)c4ccccc4)cc3C(=O)N([C@@H](C)CO)C[C@H]2C)cc1,52,-28,3,nt,nt,nt,nt
C[C@@H]1CN([C@H](C)CO)S(=O)(=O)c2ccc(-c3ccc(F)cc3)cc2O[C@H]1CN(C)C(=O)C1CC1,-174,8,-14,nt,nt,nt,nt
O=C([C@@H]1[C@@H](CO)[C@@H]2Cn3c(cccc3=O)[C@H]1N2Cc1ccccc1)N1CCCCC1,1,nt,-2,nt,nt,nt,nt
Cc1ccc(S(=O)(=O)Nc2ccc3c(c2)C(=O)N([C@H](C)CO)C[C@@H](C)[C@H](CN(C)S(=O)(=O)c2ccccc2)OCCCC[C@@H](C)O3)cc1,107*,-58,-1,106*,88,22,-3
C[C@@H]1CCCCO[C@H](CN(C)S(=O)(=O)c2cccs2)[C@H](C)CN([C@H](C)CO)C(=O)c2cc(NC(=O)NC3CCCCC3)ccc2O1,81,-78,0,nt,nt,nt,nt
C[C@H]1CN([C@@H](C)CO)C(=O)c2cc(C#Cc3ccccn3)cnc2O[C@@H]1CN(C)Cc1ccncc1,65,-9,-1,nt,nt,nt,nt
C[C@@H]1CN([C@@H](C)CO)C(=O)c2cc(NC(=O)NC3CCCCC3)ccc2O[C@@H]1CN(C)Cc1ccc(-c2ccccc2)cc1,96*,6,9,100*,101*,54*,65*
CO[C@@H]1CC[C@@H]2CCOc3ccc(C#N)cc3C(=O)N(C)C[C@@H](C)C(=O)N(C)C[C@H]1O2,34,nt,-5,nt,nt,nt,nt
C[C@@H](NC(=O)C[C@@H]1C=C[C@@H](NC(=O)C2CCC2)[C@H](CO)O1)c1ccccc1,32,-7,nt,nt,nt,nt,nt
CCCN(C)C[C@@H]1OCCCC[C@@H](C)Oc2ccc(NC(=O)CCC(F)(F)F)cc2C(=O)N([C@@H](C)CO)C[C@@H]1C,74,-12,6,nt,nt,nt,nt
O=C(Nc1cccc(F)c1)N1CCCCN2[C@H](CO)[C@H](c3ccc(C#CC4CC4)cc3)[C@H]2C1,102*,-51,67,98*,100*,122*,104*
Cc1noc(C)c1S(=O)(=O)N(C)C[C@H]1OCCCC[C@H](C)Oc2ccc(NC(=O)Nc3ccccc3)cc2C(=O)N([C@@H](C)CO)C[C@@H]1C,nt,?,5,nt,nt,nt,nt
CC(C)NC(=O)Nc1ccc2c(c1)C(=O)N([C@@H](C)CO)C[C@@H](C)[C@@H](CN(C)S(=O)(=O)c1ccc(Cl)cc1)OCCCC[C@@H](C)O2,108*,-70,2,101*,41,-13,0
C[C@@H]1CN([C@H](C)CO)C(=O)c2cc(C3=CCCC3)cnc2O[C@@H]1CN(C)Cc1cccc(F)c1,109,-31,5,nt,nt,nt,nt
C[C@H]1CN([C@@H](C)CO)C(=O)Cc2cc(NC(=O)CCC(F)(F)F)ccc2O[C@@H]1CN(C)C(=O)Nc1cccc2ccccc12,38,9,-1,nt,nt,nt,nt
C[C@H](CO)N1C[C@H](C)[C@@H](CN(C)C(=O)Nc2cccc3ccccc23)OCCCC[C@H](C)Oc2ccc(NS(=O)(=O)c3cccs3)cc2C1=O,102*,-68,5,106*,56,-20,-24
C[C@H]1CN([C@@H](C)CO)S(=O)(=O)c2ccc(C#CC3CC3)cc2O[C@@H]1CN(C)C(=O)Nc1cc(F)ccc1F,111*,-55,nt,108*,79,39*,36*
COc1ccc(S(=O)(=O)Nc2ccc3c(c2)C(=O)N([C@@H](C)CO)C[C@@H](C)[C@@H](CN(C)C(=O)c2ccccc2)OCCCC[C@@H](C)O3)cc1,17,-20,0,nt,nt,nt,nt
Cc1noc(C)c1NC(=O)Nc1ccc2c(c1)C(=O)N([C@@H](C)CO)C[C@H](C)[C@H](CN(C)S(C)(=O)=O)O2,84,6,nt,nt,nt,nt,nt
COc1cccc(-c2ccc([C@@H]3[C@H]4CN(C(=O)CN5CCOCC5)CC(=O)N4[C@H]3CO)cc2)c1,nt,-16,-6,nt,nt,nt,nt
